“And” between values parts separate entries of the source, which are not always exact repeats. Identical values can stand only once. Results filed as inconclusive are left out. The source made the active and inactive calls. Calls come from the whole dose curve; as a rule, active = well fitted inhibition curve with a large enough effect; inconclusive = small, poorly fitted or top-dose-only effect, or effect the other way; inactive = flat fitted curve, though single readings scatter.

From PubChem BioAssay AID2588 (National Center for Advancing Translational Sciences (NCATS), 2010) come the findings set out here.

Chain of Lysosomal acid glucosylceramidase (Homo sapiens) (P04062 whole entry, looked up): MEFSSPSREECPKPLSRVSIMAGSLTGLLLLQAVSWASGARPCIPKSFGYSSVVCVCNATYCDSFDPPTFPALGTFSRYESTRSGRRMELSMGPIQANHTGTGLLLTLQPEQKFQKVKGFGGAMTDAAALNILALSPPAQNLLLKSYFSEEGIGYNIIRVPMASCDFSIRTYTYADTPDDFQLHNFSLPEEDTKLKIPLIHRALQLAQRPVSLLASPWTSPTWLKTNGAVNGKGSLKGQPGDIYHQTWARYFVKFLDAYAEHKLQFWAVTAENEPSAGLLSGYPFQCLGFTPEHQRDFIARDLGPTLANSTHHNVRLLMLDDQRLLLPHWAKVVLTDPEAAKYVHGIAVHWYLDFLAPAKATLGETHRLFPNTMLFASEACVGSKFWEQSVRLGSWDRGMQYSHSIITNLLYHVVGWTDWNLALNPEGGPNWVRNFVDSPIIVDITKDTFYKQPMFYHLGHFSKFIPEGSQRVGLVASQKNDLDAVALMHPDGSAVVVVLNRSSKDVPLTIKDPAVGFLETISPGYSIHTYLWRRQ

The test has as its target Lysosomal acid glucosylceramidase (Homo sapiens) (UniProt P04062). The test is described as follows: qHTS Assay for Inhibitors and Activators of N370S glucocerebrosidase as a Potential Chaperone Treatment of Gaucher Disease: Activity in Non-Mutant Spleen Homogenate Using a Red Fluorescent Substrate. Conditions: red fluorogenic substrate GCase activity; series mostly up to 50.2 µM. An excerpt:
NIH Chemical Genomics Center [NCGC]
NIH Molecular Libraries Probe Production Centers Network [MLPCN]
Assay Submitter (PI): Wei Zheng
Glucocerebrosidase (GC) catalyzes the hydrolysis of beta-glucocerebroside to glucose and ceramide in lysosomes. Mutations in the glucocerebrosidase gene result in Gaucher disease, an autosomal recessive lysosomal storage disorder. Many of the mutations encountered in patients with Gaucher disease are missense alterations that may cause misfolding, decreased stability and/or mistrafficking of this lysosomal protein. […] These inhibitors include iminosugar analogs and three non-iminosugar inhibitors identified from a previous HTS of 62,000 compounds with the wild type recombinant enzyme. However, the enhancement of enzyme activity by the chaperone action of an enzyme inhibitor must be balanced against the direct inhibition of the enzyme. An enzyme activator could also function as a chaperone by binding to the enzyme and helping to correct its misfolding and mistrafficking. While activators for GC have not yet been identified, they may have better therapeutic potential than inhibitors. Therefore the discovery and development of chemical activators may provide a new strategy for the chaperone therapy.
We have optimized a new assay using N370S mutant GC derived from the spleen of a Gaucher patient. […] In addition, the MLPCN compound library has expanded, which increases the chance of finding new and better probes.
This confirmation assay tests for compound activity in spleen homogenate containing wildtype enzyme using an alternate resorufin-based substrate.
NCGC Assay Protocol Summary:
This is a fluorogenic enzyme assay with resorufin-beta-D-glucopyranoside as the substrate and wildtype glucocerebrosidase from human spleen homogenate as the enzyme preparation. Upon the hydrolysis of this fluorogenic substrate, the resulting product, […] which can be detected by a standard fluorescence plate reader. Data were normalized to the controls for basal activity (without enzyme) and 100% activity (with enzyme). The AC50 values were determined from concentration-response data modeled with the standard Hill equation.
Assay buffer: 50 mM citric acid (titrated with potassium phosphate to pH 5.0), 100 mM potassium chloride, 10 mM sodium chloride, 1 mM magnesium chloride, 0.01% Tween-20.
1536-well assay protocol:
(1) Add 2 ul/well of spleen homogenate (27 ug final)
(2) Add 23 nL compounds in DMSO solution. The final titration was 0.5 nM to 58 uM.
(3) Add 2 ul of substrate (1 mM final)
(4) Incubate at 37C for 40 min.
(5) Add 2 ul stop solution (1M NaOH and 1M Glycine mixture, pH 10)
(6) Detect the assay plate in a ViewLux plate reader (PerkinElmer) with Ex=365 nm and Em=440nm.
Keywords: Glucocerebrosidase, beta-glucosidase, Gaucher Disease, pharmacological chaperone, chaperone therapy, high throughput screening, glucocerebrosidase inhibitor, MLSMR, MLSCN, NIH Roadmap, qHTS and NCGC
As to `CC(=O)c1ccc(S(=O)(=O)N2CCN(c3nc(-c4cccs4)nc4ccccc34)CC2)cc1`, the Potency is 1.12 µM (active).

`O=S(=O)(c1ccc(Br)cc1)N1CCN(c2nc(-c3cccs3)nc3ccccc23)CC1`: the Potency is 0.794 µM (active).

As for `COc1cccc(CN(C)c2nc(-c3cccs3)nc3ccccc23)c1`, the Potency was 2 µM (active).

For the molecule `Cc1ccc(C)c(N2CCN(C(=O)CCC(=O)Nc3ccc4nc(N5CCOCC5)cc(C)c4c3)CC2)c1`, the Potency was 14.1 µM (active).

For the molecule `O=[N+]([O-])c1cccc(S(=O)(=O)N2CCN(c3nc(-c4cccs4)nc4ccccc34)CC2)c1`, the Potency was 1.12 µM (active).

For the molecule `O=[N+]([O-])c1ccccc1S(=O)(=O)N1CCN(c2nc(-c3ccccc3)nc3ccccc23)CC1`, the Potency is 4.47 µM (active).

For the molecule `CC(C)(C)c1ccc(S(=O)(=O)N2CCN(c3nc(-c4cccs4)nc4ccccc34)CC2)cc1`, the Potency is 1.12 µM (active).

For `Cc1cc(C)cc(N(CC(=O)NC2CCCCCC2)S(=O)(=O)c2c(C)[nH]c(=O)[nH]c2=O)c1`, the Potency is 0.631 µM (active).

Regarding `O=C(/C=C/c1ccc(O)cc1)c1ccc(O)cc1O`, the Potency is 3.98 µM (active).

In the case of `COc1ccc(-c2nc(N3CCN(S(=O)(=O)c4ccc(F)cc4)CC3)c3ccccc3n2)cc1`, the Potency result was “inactive”.

As for `CC(C)(C)C(=O)OCCNc1nc(-c2ccccc2)nc2ccccc12`, the Potency is 2.24 µM (active).

For the molecule `O=c1cc(N2CCCCC2)c(-c2ccccc2)nn1Cc1c(Cl)cccc1Cl`, the Potency entry was “inactive”.

For `O=S(=O)(c1ccc(Cl)cc1)N1CCN(c2nc(-c3ccc(Cl)cc3)nc3ccccc23)CC1`, the Potency entry was “inactive”.

In the case of `COc1ccccc1OCC(=O)Nc1oc(-c2ccccc2)c(-c2ccccc2)c1C#N`, the Potency entry was “inactive”.

Take `O=C(Nc1cc(Br)ccc1O)c1cnn2c(C(F)F)cc(C3CC3)nc12`: the Potency entry is “inactive”.

In the case of `O=S(=O)(c1ccc(F)cc1)N1CCN(c2nc(-c3ccc(F)cc3)nc3cc(Cl)ccc23)CC1`, the Potency entry is “inactive”.

With `O=S(=O)(c1ccc2ccccc2c1)N1CCN(c2nc(-c3cccs3)nc3ccccc23)CC1`, the Potency was 0.251 µM (active).

As to `O=S(=O)(c1cccc(C(F)(F)F)c1)N1CCN(c2nc(-c3cccs3)nc3ccccc23)CC1`, the Potency is 0.794 µM (active).

On to `COc1ccccc1C(=O)COC(=O)c1ccccc1OCC(=O)Nc1ccc(SC(F)F)cc1`, for which the Potency result is “inactive”.

As to `O=S(=O)(c1cccc(C(F)(F)F)c1)N1CCN(c2nc(-c3cccs3)nc3cc(Cl)ccc23)CC1`, the Potency result is “inactive”.

As to `COc1cc(OC)c2c(N)c(C#N)c(C(F)(F)C(F)(F)F)nc2c1`, the Potency result is “inactive”.

For `CCN(CC)c1ccc(C(=O)Nc2ccc3nc(N4CCOCC4)cc(C)c3c2)cc1`, the Potency is 10 µM (active).

Turning to `CC1(C)CC(=O)C2=C(C1)c1c(ccc3ccccc13)NC2c1ccc(Br)o1` (stereo not given), the Potency result is “inactive”.

Consider `O=S(=O)(c1ccc(F)cc1)N1CCN(c2nc(-c3ccccc3)nc3cc(Cl)ccc23)CC1`, for which the Potency result was “inactive”.

In the case of `O=S(=O)(c1ccccc1Cl)N1CCN(c2nc(-c3cccs3)nc3ccccc23)CC1`, the Potency was 0.794 µM (active).

For the molecule `O=[N+]([O-])c1ccc(S(=O)(=O)N2CCN(c3nc(-c4cccs4)nc4ccccc34)CC2)cc1`, the Potency was 1.12 µM (active).

In the case of `Cc1cc(N2CCOCC2)nc2ccc(NC(=O)CCC3CCCC3)cc12`, the Potency was 3.16 µM (active).

Take `NS(=O)(=O)c1ccc(S(=O)(=O)N2CCN(c3nc(-c4cccs4)nc4ccccc34)CC2)cc1`: the Potency is 2.24 µM (active).

Turning to `Cc1cc(Nc2cccc(Cl)c2)nc2ccc(NC(=O)C3CCC(C)CC3)cc12` (stereo not given), the Potency result is “inactive”.

In the case of `Cc1cc(N2CCOCC2)nc2ccc(NC(=O)CCC(=O)NC3CCCCC3)cc12`, the Potency result is “inactive”.

Turning to `O=S(=O)(c1ccc(Cl)cc1)N1CCN(c2nc(-c3cccc(Br)c3)nc3ccccc23)CC1`, the Potency entry is “inactive”.

On to `O=S(=O)(c1ccc(Cl)cc1)N1CCN(c2nc(-c3ccc(F)cc3)nc3cc(Cl)ccc23)CC1`, for which the Potency entry was “inactive”.

In the case of `Cc1ccccc1-c1nccc(NCc2cccs2)n1`, the Potency is 14.1 µM (active).

As to `O=S(=O)(c1cccc(Cl)c1)N1CCN(c2nc(-c3cccs3)nc3ccccc23)CC1`, the Potency is 1.26 µM (active).

With `O=S(=O)(c1ccc(F)cc1)N1CCN(c2nc(-c3cccs3)nc3ccccc23)CC1`, the Potency was 0.794 µM (active).

With `O=S(=O)(c1ccccc1)N1CCN(c2nc(-c3cccs3)nc3ccccc23)CC1`, the Potency was 0.316 µM (active).

As to `O=C(COc1ccccc1[N+](=O)[O-])Nc1ccc(Br)cc1`, the Potency entry was “inactive”.

Consider `O=S(=O)(c1ccc(Cl)cc1)N1CCN(c2nc(-c3cccs3)nc3ccccc23)CC1`, for which the Potency was 1.58 µM (active) and 355 nM (active).

Turning to `O=S(=O)(c1ccc(C(F)(F)F)cc1)N1CCN(c2nc(-c3cccs3)nc3ccccc23)CC1`, the Potency was 1.26 µM (active).

For the molecule `O=S(=O)(c1cccc(Br)c1)N1CCN(c2nc(-c3cccs3)nc3ccccc23)CC1`, the Potency is 1.41 µM (active).
